Activity calls are given as the source filed them. How the source made its calls: active means hit-call score of the fitted dose curve at least 0.9, where 1 is the maximum; inactive means score below 0.9.
Key:
Settings in all cases: mRNA level, 48 h; actives raise or lower the signal
[1] = read-out: Glutathione S-Transferase (GSTA2), GSTA2 (gene 2939); test: LTEA_HepaRG_GSTA2: Life Technologies and Expression Analysis (LTEA) Assay for Glutathione S-Transferase (GSTA2) using HepaRG (AID 2283497)
Outline: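 Human HepaRG cells, plated 48 h, then exposed in serum-free induction medium for 48 h to eight half-log concentrations up to 100 uM in 0.5% DMSO, duplicate. GSTA2 mRNA by qRT-PCR, normalized to ACTB/GAPDH/POLR2A; bidirectional fit versus DMSO.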

[2] = read-out: Glutamate-cysteine ligase catalytic (GCLC), GCLC (gene 2729); test: LTEA_HepaRG_GCLC: Life Technologies and Expression Analysis (LTEA) Assay for Glutamate-cysteine ligase catalytic (GCLC) using HepaRG (AID 2283498)
Outline: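 Differentiated human HepaRG cells, plated 48 h then switched to serum-free induction medium, were exposed in duplicate for 48 h to 8 half-log concentrations topping at 100 uM in 0.5% DMSO. GCLC mRNA was quantified by qRT-PCR against ACTB, GAPDH and POLR2A.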

[3] = read-out: growth arrest and DNA damage 45 (GADD45G), GADD45G (gene 10912); test: LTEA_HepaRG_GADD45G: Life Technologies and Expression Analysis (LTEA) Assay for growth arrest and DNA damage 45 (GADD45G) using HepaRG (AID 2283499)
Outline: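 Concentration-response in HepaRG: 48 h dosing, 0.5% DMSO, highest level 100 uM. GADD45G expression by qRT-PCR, normalised to endogenous controls; bidirectional fit to DMSO.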

[4] = read-out: Glutamate-cysteine ligase regulatory (GCLM), GCLM (gene 2730); test: LTEA_HepaRG_GCLM: Life Technologies and Expression Analysis (LTEA) Assay for Glutamate-cysteine ligase regulatory (GCLM) using HepaRG (AID 2283500)
Outline: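 Human liver HepaRG cultures receive test chemicals for 48 hours at up to 100 uM in 0.5% DMSO. GCLM expression is measured by qRT-PCR and analysed for increases or decreases against vehicle.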

[5] = read-out: Glutathione S-transferase M3 (GSTM3), GSTM3 (gene 2947); test: LTEA_HepaRG_GSTM3: Life Technologies and Expression Analysis (LTEA) Assay for Glutathione S-transferase M3 (GSTM3) using HepaRG (AID 2283501)
Outline: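 Expression of GSTM3 is determined by qRT-PCR in human liver HepaRG cells treated 48 h with an 8-point half-log range from 100 uM in 0.5% DMSO.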

[6] = read-out: Heat shock 70 kDa protein 1 (HSPA1A), gene 3303; test: LTEA_HepaRG_HSPA1A: Life Technologies and Expression Analysis (LTEA) Assay for Heat shock 70 kDa protein 1 (HSPA1A) using HepaRG (AID 2283502)
Outline: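 HSPA1A induction in human HepaRG liver cells is measured after 48 h of chemical treatment (100 uM maximum, 0.5% DMSO vehicle). Expression comes from qRT-PCR normalized to endogenous controls.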

[7] = read-out: Hypoxia-inducible factor 1-alpha (Homo sapiens) (UniProt Q16665); test: LTEA_HepaRG_HIF1A: Life Technologies and Expression Analysis (LTEA) Assay for Hypoxia-inducible factor 1 (HIF1A) Trancription factor using HepaRG (AID 2283503)
Outline: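 HepaRG, 48 h exposure, 8-pt half-log series from 100 uM, 0.5% DMSO vehicle, duplicates. Readout: HIF1A transcript by qRT-PCR (Fluidigm array), housekeeping-normalised. Bidirectional curve fit vs DMSO baseline.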

[8] = read-out: 3-Hydroxy-3-Methylglutaryl-CoA Synthase 2 (HMGCS2), HMGCS2 (gene 3158); test: LTEA_HepaRG_HMGCS2: Life Technologies and Expression Analysis (LTEA) Assay for 3-Hydroxy-3-Methylglutaryl-CoA Synthase 2 (HMGCS2) using HepaRG (AID 2283504)
Outline: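 This steatosis marker was read as HMGCS2 mRNA change in HepaRG cells treated 48 h with up to 100 uM chemical. Normalisation used housekeeping genes; activity in either direction was fitted relative to 0.5% DMSO vehicle.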

HGF (gene 3082) = test: LTEA_HepaRG_HGF: Life Technologies and Expression Analysis (LTEA) Assay for Hepatocyte Growth Facto (HGF) using HepaRG (AID 2283505)
Outline: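 Using HepaRG monolayers kept in 0.5% DMSO, chemicals were tested in duplicate over eight half-log concentrations from 100 uM for 48 h. Endpoint: HGF mRNA change relative to DMSO, normalized to ACTB/GAPDH/POLR2A.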

[9] = read-out: Insulin Like Growth Factor 1 (IGF1), IGF1 (gene 3479); test: LTEA_HepaRG_IGF1: Life Technologies and Expression Analysis (LTEA) Assay for Insulin Like Growth Factor 1 (IGF1) using HepaRG (AID 2283506)
Outline: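 Using human HepaRG liver cells, IGF1 transcript induction or suppression is measured 48 h after dosing across eight concentrations capped at 100 uM. Values derive from bidirectional concentration-response fitting with DMSO as baseline.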

[10] = read-out: Intercellular Adhesion Molecule 1 (ICAM1), ICAM1 (gene 3383); test: LTEA_HepaRG_ICAM1: Life Technologies and Expression Analysis (LTEA) Assay for Intercellular Adhesion Molecule 1 (ICAM1) using HepaRG (AID 2283507)
Outline: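 Using the human liver line HepaRG, compounds are tested in duplicate over 48 h at concentrations up to 100 uM. Expression is determined by TaqMan qRT-PCR, normalized to endogenous controls, and analysed relative to 0.5% DMSO vehicle.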

[11] = read-out: Insulin-like growth factor-binding protein 1 (IGFBP1), IGFBP1 (gene 3484); test: LTEA_HepaRG_IGFBP1: Life Technologies and Expression Analysis (LTEA) Assay for Insulin-like growth factor-binding protein 1 (IGFBP1) using HepaRG (AID 2283508)
Outline: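 HepaRG, 48 h, 8 conc. (max 100 uM, half-log), duplicates, 0.5% DMSO. Readout: TaqMan qRT-PCR, ACTB/GAPDH/POLR2A normalisation. Fit: bidirectional vs DMSO.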

[12] = read-out: Interleukin 6 (IL6), IL6 (gene 3569); test: LTEA_HepaRG_IL6: Life Technologies and Expression Analysis (LTEA) Assay for Interleukin 6 (IL6) using HepaRG (AID 2283509)
Outline: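 Differentiated human HepaRG cells, plated 48 h then switched to serum-free induction medium, were exposed in duplicate for 48 h to eight half-log concentrations up to 100 uM in 0.5% DMSO. IL6 mRNA measured by qRT-PCR, normalized to ACTB/GAPDH/POLR2A.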

[13] = read-out: Interleukin 6 Receptor (IL6R), IL6R (gene 3570); test: LTEA_HepaRG_IL6R: Life Technologies and Expression Analysis (LTEA) Assay for Interleukin 6 Receptor (IL6R) using HepaRG (AID 2283510);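 on AC50: TaqMan qRT-PCR signal normalized to ACTB GAPDH and POLR2A housekeeping genes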
Outline: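 Concentration-response in human liver HepaRG cells: eight concentrations from 100 uM downward by half-logs, 48 h exposure, 0.5% DMSO vehicle. IL6R mRNA change measured by qRT-PCR and fitted in both directions relative to vehicle.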

[14] = read-out: Potassium channel subfamily K member 1 (KCNK1), KCNK1 (gene 3775); test: LTEA_HepaRG_KCNK1: Life Technologies and Expression Analysis (LTEA) Assay for Potassium channel subfamily K member 1 (KCNK1) using HepaRG (AID 2283511)
Outline: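 Differentiated human HepaRG cells in serum-free induction medium were exposed in duplicate for 48 h to 8 half-log concentrations up to 100 uM in 0.5% DMSO. KCNK1 mRNA was measured by TaqMan qRT-PCR, normalized to ACTB, GAPDH and POLR2A, and fitted bidirectionally versus DMSO.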

[15] = read-out: Keratin 19 (KRT19), KRT19 (gene 3880); test: LTEA_HepaRG_KRT19: Life Technologies and Expression Analysis (LTEA) Assay for Keratin 19 (KRT19) using HepaRG (AID 2283512)
Outline: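 Readout is qRT-PCR of KRT19 mRNA, normalized to ACTB, GAPDH and POLR2A, from HepaRG cells treated 48 h with eight-point half-log dilutions topping at 100 uM. Activity in either direction is scored relative to 0.5% DMSO vehicle.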

[16] = read-out: JUN Transcription Factor, JUN (gene 3725); test: LTEA_HepaRG_JUN: Life Technologies and Expression Analysis (LTEA) Assay for JUN Transcription Factor using HepaRG (AID 2283513)
Outline: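 Human HepaRG liver cells receive test chemicals in 0.5% DMSO for 48 h across an eight-point range topping at 100 uM. Expression changes in JUN are scored in both directions against the DMSO vehicle.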

[17] = read-out: Lipase C (LIPC), LIPC (gene 3990); test: LTEA_HepaRG_LIPC: Life Technologies and Expression Analysis (LTEA) Assay for Lipase C (LIPC) using HepaRG (AID 2283514)
Outline: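 Differentiated human HepaRG cells in serum-free induction medium were exposed in duplicate for 48 h to eight concentrations (top 100 uM, half-log steps, 0.5% DMSO). LIPC mRNA was quantified by TaqMan qRT-PCR, normalized to ACTB, GAPDH and POLR2A, with bidirectional fitting versus DMSO.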

[18] = read-out: Lipoprotein lipase (LPL), LPL (gene 4023); test: LTEA_HepaRG_LPL: Life Technologies and Expression Analysis (LTEA) Assay for Lipoprotein lipase (LPL) using HepaRG (AID 2283515)
Outline: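 Differentiated human HepaRG cells in serum-free induction medium were exposed in duplicate for 48 h to eight half-log concentrations (top 100 uM) in 0.5% DMSO. LPL mRNA was quantified by TaqMan qRT-PCR, normalized to ACTB, GAPDH and POLR2A.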

[19] = read-out: MicroRNA 122 (MIR122), gene 406906; test: LTEA_HepaRG_MIR122: Life Technologies and Expression Analysis (LTEA) Assay for MicroRNA 122 (MIR122) using HepaRG (AID 2283516); further: the transcript read is the microRNA miR-122
Outline: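 HepaRG, 48 h exposure, 8-pt half-log from 100 uM, 0.5% DMSO; TaqMan qRT-PCR; bidirectional fit vs DMSO.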

Measured: AC50

Chain of Hypoxia-inducible factor 1-alpha (Homo sapiens) (Q16665 whole entry, looked up): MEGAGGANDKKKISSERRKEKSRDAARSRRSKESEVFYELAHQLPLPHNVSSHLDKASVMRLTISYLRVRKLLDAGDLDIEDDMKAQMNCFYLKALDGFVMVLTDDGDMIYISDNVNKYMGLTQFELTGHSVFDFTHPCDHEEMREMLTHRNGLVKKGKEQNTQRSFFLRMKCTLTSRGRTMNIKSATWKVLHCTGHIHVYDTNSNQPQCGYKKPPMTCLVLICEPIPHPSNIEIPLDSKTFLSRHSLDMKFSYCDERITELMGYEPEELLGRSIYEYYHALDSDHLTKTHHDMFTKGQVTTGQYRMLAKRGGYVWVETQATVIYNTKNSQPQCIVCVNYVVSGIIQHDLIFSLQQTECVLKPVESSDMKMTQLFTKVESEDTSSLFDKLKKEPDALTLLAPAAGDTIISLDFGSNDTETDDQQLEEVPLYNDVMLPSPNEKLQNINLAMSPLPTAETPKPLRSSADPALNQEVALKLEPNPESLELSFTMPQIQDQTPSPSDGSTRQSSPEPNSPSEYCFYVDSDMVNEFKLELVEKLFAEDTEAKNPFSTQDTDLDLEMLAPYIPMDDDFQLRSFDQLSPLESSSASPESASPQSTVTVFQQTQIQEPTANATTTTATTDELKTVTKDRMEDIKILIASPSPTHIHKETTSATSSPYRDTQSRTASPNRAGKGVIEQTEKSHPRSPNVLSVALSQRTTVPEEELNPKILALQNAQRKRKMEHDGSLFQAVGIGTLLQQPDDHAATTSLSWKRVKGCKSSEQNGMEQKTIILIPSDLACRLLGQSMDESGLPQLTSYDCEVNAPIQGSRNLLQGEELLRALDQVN

CC(=O)C(C)=CC1C(C)=CCCC1(C)C (configuration not stated)
inactive: all assays above

CCc1c(C(=O)NN2CCCCC2)nn(-c2ccc(Cl)cc2Cl)c1-c1ccc(Br)cc1
active: [1] 31.7 µM | [2] 50 µM | [3] 41.6 µM | [4] 50 µM | [6] 86.3 µM | [7] 86.6 µM | [8] 23.7 µM | [9] 50 µM | [10] 26.6 µM | [11] 31.6 µM | [12] 76.5 µM | [13] 89.1 µM | [14] 58.6 µM | [15] 50 µM | [16] 50 µM | [17] 34.2 µM | [18] 4.13 µM
inactive: [5]

CC(=O)OCCOCCOCCOC(C)=O
not listed: [19]
inactive: all other assays above

From PubChem BioAssay (EPA / NIEHS)
